# Inconclusive results are not listed. Calls of active or inactive are those of the source. Rule for the calls: active = hit-call score of the fitted dose curve at least 0.9, where 1 is the maximum; inconclusive = response in the unintended direction; inactive = score below 0.9.
# Biological target: human Thyroid Receptor alpha (THRa1), THRA (gene 7067) (UniProt P10827)
# Experiment: ATG_THRa1_TRANS: Attagene TRANS-FACTORIAL HepG2 Assay for human Thyroid Receptor alpha (THRa1) (AID 2283014)
# Description: ATG_TRANS is a cell-based, multiplexed-readout assay that uses HepG2, a human liver cell line, with measurements taken at 24 hours after chemical dosing in a 24-well plate.ATG_THRa1_TRANS is one of 30 assay component(s) measured or calculated from the ATG_TRANS assay. It is designed to make measurements of mRNA induction, a form of inducible reporter, as detected with fluorescence intensity signals by Reverse transcription polymerase chain reaction (RT-PCR) and Capillary electrophoresis technology.Data from the assay component ATG_THRa1_TRANS was analyzed into 1 assay endpoint. This assay endpoint, ATG_THRa1_TRANS, was analyzed in the positive analysis fitting direction relative to DMSO as the negative control and baseline of activity. Using a type of inducible reporter, measures of mRNA for gain-of-signal activity can be used to understand the reporter gene at the transcription factor-level as they relate to the gene THRA. Furthermore, this assay endpoint can be referred to as a primary readout, because this assay has produced multiple assay endpoints where this one serves a reporter gene function. To generalize the intended target to other relatable targets, this assay endpoint is annotated to the nuclear receptor intended target family, where the subfamily is non-steroidal.
# Human liver HepG2 cells are transiently transfected with multiple reporter transcription units (MRTUs) in 6-well plates using FuGene 6 reagent (Roche; 3 ml FuGene/1 mg DNA). The MRTU constructs are regulated by a cis-regulating element (promoter). […] A major difference between the CIS and TRANS system is that in CIS activities of endogenous TFs are measured, whereas the TRANS assay evaluates changes in activities of exogenous, chimeric NR-Gal4 proteins. […] At the end of 24 hour incubation, total RNA was isolated using TriZol reagent (Invitrogen). The isolated RNA is then reverse-transcribed using oligo(dT) primer and Mo-MLV reverse transcriptase (Invitrogen) with DNAse I (Ambion) treatment for 30 min. The one-tenth of the produced cDNA was amplified by PCR using Taq DNA polymerase (Invitrogen) and two reporter sequence-specific primers. The PCR products were fluorescently labeled by primer extension with 6-arboxyfluorescein (6-FAM) 5'-labeled reporter sequence-specific primer (2 min at 95 C, 20 s at 68 C and 10 min at 72 C) and these products were digested with 5U of HpaI (New England Biolabs) for 2h at 37 C. The fragments were purified using Qiaquick PCR columns (Qiagen), analyzed on an ABI 3130xL genetic analyzer (Applied Biosystems) with peak positions identified by using a set of X-rhodamine (ROX)-labeled MapMarker1000 molecular weight standards (BioVentures). The raw capillary electrophoresis data was processed using Attagraph software (Attagene).
# human Thyroid Receptor alpha (THRa1), THRA (gene 7067), sequence (P10827 whole entry, looked up): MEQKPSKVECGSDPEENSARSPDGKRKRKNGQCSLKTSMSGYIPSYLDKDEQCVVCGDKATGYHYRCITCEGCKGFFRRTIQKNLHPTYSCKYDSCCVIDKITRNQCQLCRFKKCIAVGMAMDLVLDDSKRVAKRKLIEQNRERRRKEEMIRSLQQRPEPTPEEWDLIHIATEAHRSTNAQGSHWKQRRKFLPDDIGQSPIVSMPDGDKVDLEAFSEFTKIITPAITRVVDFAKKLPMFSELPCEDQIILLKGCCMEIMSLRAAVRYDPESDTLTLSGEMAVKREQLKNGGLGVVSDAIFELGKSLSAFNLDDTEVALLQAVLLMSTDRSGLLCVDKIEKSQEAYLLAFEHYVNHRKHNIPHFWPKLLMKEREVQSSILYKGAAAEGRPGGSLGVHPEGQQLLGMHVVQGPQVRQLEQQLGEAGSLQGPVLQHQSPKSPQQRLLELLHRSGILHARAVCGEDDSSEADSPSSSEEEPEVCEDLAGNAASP
row,SMILES,outcome
1,c1csc(-c2ccc(-c3cccs3)s2)c1,inactive
2,N#Cc1ccccc1N,inactive
3,Cc1ccccc1OP(=O)(Oc1ccccc1)Oc1ccccc1,inactive
4,NC(=O)CCl,inactive
5,C=CCOC(N)=O,inactive
6,CC(C)N(C(=O)CCl)c1ccccc1,inactive
7,CC(C)(C)c1ccccc1O,inactive
8,Oc1c(Cl)cc(Cl)cc1Cl,inactive
9,COCCl,inactive
10,O=C1C=CC(=O)c2ccccc21,inactive
11,CCOc1ccc(N)cc1,inactive
12,CCC(C)(C#N)N=NC(C)(C#N)CC (stereo not given),inactive
13,O=S1(=O)OC(c2cc(Br)c(O)c(Br)c2)(c2cc(Br)c(O)c(Br)c2)c2ccccc21,inactive
14,O=C=Nc1ccc(Cl)cc1,inactive
15,C#CCO,inactive
16,Cc1cc(C(C)(C)c2ccc(O)c(C)c2)ccc1O,inactive
17,C1CN2CCN1CC2,inactive
18,CCOc1cc(C=O)ccc1O,inactive
19,CCCCCCCCCCCCN(C)C,inactive
20,O=c1[nH]c(=O)n(Cl)c(=O)n1Cl,inactive

row,SMILES,outcome
1,CCCCOC(=O)COC(=O)c1ccccc1C(=O)OCCCC,inactive
2,CCCCCCCCCCCCCl,inactive
3,OCC(c1ccc(Cl)cc1)c1ccc(Cl)cc1,inactive
4,O=NN1CCCCCC1,inactive
5,c1ccc(-c2cccc(-c3ccccc3)c2)cc1,inactive
6,COC(=O)c1cc(Oc2ccc(Cl)cc2Cl)ccc1[N+](=O)[O-],inactive
7,CC(C)(C)c1cc([N+](=O)[O-])cc(C(C)(C)C)c1O,inactive
8,CC[N+](CC)(CC)CC,inactive
9,Cc1cc(Cl)ccc1OCCCC(=O)O,inactive
10,COC(=O)Nc1cccc(OC(=O)Nc2cccc(C)c2)c1,inactive
11,OC(Cc1ccccc1Cl)(Cn1cncn1)C1(Cl)CC1 (stereo not given),inactive
12,CN(C)[C@@H]1C(=O)C(C(N)=O)=C(O)[C@@]2(O)C(=O)C3=C(O)c4c(O)ccc(Cl)c4[C@@](C)(O)[C@H]3C[C@@H]12,inactive
13,Fc1cccc(Cl)c1CCl,inactive
14,O=C(CCl)Nc1ccccc1,inactive
15,Oc1cccc(-c2ccccc2)c1,inactive
16,COc1ccc(N)cc1,inactive
17,O=C(Cl)OCCOCCOC(=O)Cl,inactive
18,Cc1cc(Cl)ccc1OC(C)C(=O)O (stereo not given),inactive
19,CCCCN(CCCC)C(=S)[S-].CCCCN(CCCC)C(=S)[S-].[Ni+2],inactive
20,CNC(=O)O/N=C/C(C)(C)S(C)(=O)=O,inactive
